# In PubChem BioAssay (NCI):
# This is part of a sample that, as a whole, favours compounds with a hit. Of some 83,000 tested, about 20% had one in any assay.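 Compound tested at a single concentration for 48 hours in 96-well plates; a percent growth value below 10 was scored as active.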 Unmarked numbers belong to inactive results. Calls of active or inactive are those of the source.
# System: HL-60(TB) leukemia
# Experiment: NCI-60 one-dose screen, 48 h (100 = growth as untreated, 0 = no growth, -100 = all killed)
# Settings: 10 µM unless noted
row,SMILES,growth
1,C=CC(=O)Nc1ccc(Nc2nccc(-c3ccc(N4CCCC4)c(C#N)c3)n2)cc1,-71.8% (active)
2,CCOC(=O)c1c(C)nc2c(c1N)/C(=C/c1ccc[nH]1)C(=O)N2Cc1ccc(C(F)(F)F)cc1,96.7%
3,CO[C@H]1/C=C/C=C/C=C/C[C@H](OC(=O)[C@@H](C)NC(=O)C2CCCCC2)[C@H](C)[C@@H](O)/C(C)=C\CCC2=CC(=O)C=C(NC(=O)C1)C2=O,-26.6% (active)
4,CCCNc1nc(N(C)O)nc(N(C)O)n1,3.47% (active)
5,CC(=O)c1ccc2c3c(n(C)c2c1)CCCC3,93.1%
6,O=C1Nc2cc(-c3ccc(NC(=O)C4CC4)cc3)ccc2/C1=C/c1ccc[nH]1,100%
7,Cc1ncc(C(=O)Nc2ccc(CN3CCN(C)CC3)c(C(F)(F)F)c2)cc1C#Cc1c(N)ncc2ccccc12,-51.1% (active)
8,Cc1ccc(Sc2ccccc2N)cc1,115%
9,CCn1cc(C(=O)O)c(=O)c2cc(F)c(N3CCN(S(=O)(=O)c4ccc(Cl)cc4)CC3)cc21,8.96% (active)
10,CC(C)CN(C(=O)c1ccc(Cl)cc1)c1c(N)n(CC(C)C)c(=O)[nH]c1=O,90.8%
11,c1cc(OCCN2CCCC2)ccc1CNc1ccc2nc(CCC3CCCCC3)[nH]c2c1,-4.69% (active)
12,CCCCC/C=N/Nc1nc(C)cc(=O)[nH]1,108%
13,O=C1/C(=C/c2cccc(Br)c2)COc2ccc(O)c(O)c21,-15.3% (active)
14,Cc1cc(=O)[nH]c(/C(=N/Nc2ccccc2)C(=O)c2ccc(Cl)cc2)n1,50.7%
15,CC1(C)C(=O)CC[C@]2(C)[C@H]3C(=O)C=C4[C@@H]5C[C@@](C)(C(=O)NCCNCCN)CC[C@]5(C)CC[C@@]4(C)[C@]3(C)CC[C@@H]12,90.1%
16,C/C(=N\N=C1/SCC(=O)N1c1ccccc1)c1ccco1,99%
17,Clc1ccccc1CNc1c2ccccc2nc2ccccc12,13.6%
18,Clc1ccc(-c2cc(-c3ccccc3)nc(NCCNc3ccnc4cc(Cl)ccc34)n2)cc1,-31.9% (active)
19,O=C(/C(=N/O)S(=O)(=O)c1ccccc1)c1cccs1,90.9%
20,COc1cc(-c2nn(C(=O)NCCN3CCN(C)CC3)cc2-c2ccncc2)ccc1Cl,93.2%
21,COc1cc(C(=O)N2N=C(c3ccc(S(C)(=O)=O)cc3)CC2c2ccco2)cc(OC)c1OC (stereo not given),90.3%
22,CN(C)CCCC1(c2ccc(F)cc2)OCc2cc(-c3cc4ccccc4s3)ccc21 (stereo not given),22.3%
23,CCCC(=O)OCC1OC(n2cnc3c(=S)nc[nH]c32)C(OC(=O)CCC)C1OC(=O)CCC (stereo not given),32.1%
24,CCOC(=O)c1cnn(CC(C)O)c1NC(=O)NCc1ccccc1C(F)(F)F (stereo not given),58%
25,O=C1N=c2ccccc2=C1c1sc(=Nc2ccccc2)n(Nc2ccccc2)c1O,97.5%
26,CC(C)N1CCN(c2ccc(OC[C@H]3CO[C@](Cn4cncn4)(c4ccc(Cl)cc4Cl)O3)cc2)CC1,91.3%
27,O=C(NNc1nc2cc(F)ccc2n2c(CN3CCOCC3)ccc12)c1ccccc1,-1.51% (active)
28,O=C(Nc1cc(Cl)ccc1O)c1cccc(Nc2ccnc(C(F)(F)F)c2)c1,-18% (active)
29,Cc1cccc(C)c1N1C(c2ccccc2)=NNC12C=CC(=O)c1c(O)cccc12 (stereo not given),61.2%
30,CC(=O)O[C@H]1C(=O)[C@@]2(C)[C@H]([C@H](OC(=O)c3ccccc3)[C@]3(O)C[C@H](OC(=O)[C@H](OC(=O)CCC(=O)OC4CCC(S/N=C(N)/N=C(\N)N(C)C)CC4)[C@@H](NC(=O)c4ccccc4)c4ccccc4)C(C)=C1C3(C)C)[C@]1(OC(C)=O)CO[C@@H]1C[C@@H]2O (stereo not given in full),7.49% (active)
